High-throughput results as filed in PubChem BioAssay.
ELG1 DNA repair: qHTS screen for small molecules that inhibit ELG1-dependent DNA repair in human embryonic kidney (HEK293T) cells expressing luciferase-tagged ELG1; HEK293T ELG1-luciferase reporter, luminescence, 16 h; DNA damage induced by 5-fluorouridine; Potency, µM (top dose mostly 46.1 µM), for inactives: at the top dose activity change, negative = inhibition, hits mostly inhibitors; 330,000 tested, 2.3% active; note: potency is the fitted concentration of half-maximal effect; nearly all actives have a fitted effect of over 55% in size
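Overnight (16 hr) co-exposure of 2,000 cells/well to 5-fluorouridine and compound at 37 °C preceded detection. Luciferase was quantified via ONE-Glo luminescence; loss of signal denotes inhibition.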
IL1B secr inh: qHTS for Inhibitors of Inflammasome Signaling: IL-1-beta AlphaLISA Primary Screen. THP-1 LPS/ATP IL-1B secretion, AlphaLISA, 16 h; hits give low values. activity change, % at 57.5 µM. 360,000 tested, 4.7% active. AID 743279, 2014; in the data active = activity change below about -50%; inconclusive = mostly about -30% to -49%
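Secreted IL-1B measured by AlphaLISA bead assay after 16 h compound exposure of THP-1 cells; compounds (final up to 57.5 uM) added 1 h before LPS (250 ng/mL) and ATP (1.25 mM) stimulation; lower signal means less secretion.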
TDP1 cell noCPT: qHTS for Inhibitors of human tyrosyl-DNA phosphodiesterase 1 (TDP1): qHTS in cells in absence of CPT. 420,000 tested, 15% active. Potency, µM (titrated, usually from 46.2 µM), for the others: at the highest dose activity change, negative = growth inhibition, most hits filed as inhibitors. DT40 Tdp1-/- hTDP1 cells, no CPT, ATP luminescence, 48 h; note: potency is the fitted concentration of half-maximal effect; nearly all actives have a fitted effect of over 55% in size
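A cellular qHTS used chicken DT40 cells lacking endogenous Tdp1 but carrying stably transfected human TDP1. Compounds were applied without camptothecin, and cell growth kinetics were judged by ATP-dependent luminescence after ≥48 hr.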
HT1080-NT tox: qHTS for induction of synthetic lethality in tumor cells producing 2HG: qHTS for the HT-1080-NT fibrosarcoma cell line; HT-1080-NT fibrosarcoma viability, CellTiter-Glo ATP luminescence, 48 h; Potency, µM (highest dose often 46.1 µM), inactives show top-dose activity, negative = less viability, actives largely listed as cytotoxic; 360,000 tested, 1.6% active;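 note: NT is the 2HG producing partner of a matched IDH1 knockdown line; potency is the fitted concentration of half-maximal effect; 0% = DMSO-treated cells and -100% = media-only wells without cells; nearly all actives have a fitted effect of over 55% in size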
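HT-1080-NT fibrosarcoma cells (2HG-overproducing), 750 cells/well in RPMI with 5% FBS, dosed after 2 h and incubated 48 h at 37C. CellTiter-Glo luminescence normalized to DMSO and no-cell wells; concentration-response curves fitted and classed.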
TDP1 cell CPT: qHTS for Inhibitors of human tyrosyl-DNA phosphodiesterase 1 (TDP1): qHTS in cells in presence of CPT; 420,000 tested, 12% active; chicken DT40 Tdp1-/-;hTDP1 cells + 20 nM CPT, ATP luminescence, 48 h; Potency, µM (top dose mostly 46.2 µM), for the others: at the top dose activity change, negative = growth inhibition, actives largely listed as inhibitors; note: potency is the fitted concentration of half-maximal effect; nearly all actives have a fitted effect of over 55% in size
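Chicken DT40 Tdp1-/- cells complemented with human TDP1, 400 cells/well, exposed to compounds plus 20 nM camptothecin for at least 48 h at 37 C; viability read as ATP content by CellTiter-Glo luminescence.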
HT1080 IDH1KD tx: qHTS for induction of synthetic lethality in tumor cells producing 2HG: qHTS for the HT-1080-IDH1KD cell line. HT-1080 IDH1 knockdown viability, ATP luminescence, 48 h. Potency, µM (series often up to 46.1 µM), for the others: at the top dose activity, negative = toxicity, hits mostly cytotoxic. 360,000 tested, 2% active. AID 686971, 2013;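 note: potency is the fitted concentration of half-maximal effect; 0% = DMSO wells and -100% = cell-free medium wells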
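In this qHTS, HT-1080 cells depleted of IDH1 are exposed for 48 h at 37 °C to compound titrations. Toxicity is scored from CellTiter-Glo luminescence, with DMSO as full viability and medium alone as none.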
An asterisk follows results filed as active; ? = inconclusive; / = no result shown; ! = not active in a repeat; [ ] = dose if it differs, or a comment. This is a sample that favours compounds with a hit; in the whole collection about 19% have one here. Unless noted, calls come from the whole dose curve; as a rule, active = well fitted curve in the direction sought with a large enough effect; inconclusive = small, poorly fitted or top-dose-only effect, or another doubt; inactive = no such curve, though single readings can be large; an effect the other way counts as inactive or inconclusive. Unless noted, % is set by controls: 0 for no effect and ±100 for the full control effect.

SMILES	ELG1 DNA repair	IL1B secr inh	TDP1 cell noCPT	HT1080-NT tox	TDP1 cell CPT	HT1080 IDH1KD tx
COc1cc(CNCCc2ccccc2)cc(Br)c1OCC(=O)Nc1ccccc1C	-9%	-67*	26µM*	?	?	-13%
C=CCN(c1ccc(C(=O)N2CCN(c3ccc(F)cc3)CC2)cc1)S(C)(=O)=O	?	-12	?	-2%	-19%	-2%
C=C1C(=O)C23CCC4C(C)(C(=O)OC)CCCC4(C)C2CCC1(O)C3 (centres undefined)	/	-103*	0.52µM*	9.2µM*	0.65µM*	2.3µM*
Cc1[nH]c2ccccc2c1C(=O)CN1CCN(C/C=C/c2ccccc2)CC1	?	?	18µM*	23µM*	?	?
COc1ccc(-c2c(C)oc3c(CN4CCN(C)CC4)c(O)ccc3c2=O)cc1	9%	-14	-19%	-1%	-1%	1%
COc1ccc(C(=O)NC2=NCCS2)cc1S(=O)(=O)N1CCOCC1	/	11	5%	-1%	6%	11%
Cc1ccc(Cn2c(C(=O)O)c(CNC3CCCCCC3)c3ccc(C)cc32)cc1	/	/	-18%	/	4%	/
COc1ccc(-n2nc3c(N4CCC(C(=O)NCc5ccccc5C)CC4)nnc(C)c3c2C)cc1	24%	-95*	7.3µM*	15µM*	18µM*	16µM*
O=C(NCc1cccnc1)c1cc(C2CCCCN2C(=O)CCCc2ccccc2)on1 (centres undefined)	/	28	?	-4%	29µM*	0%
CCC1(C2CCN(Cc3ccc(OC)cc3)CC2)NC(=O)N(CC2COc3ccccc3O2)C1=O (centres undefined)	/	/	?	/	-16%[9.04 µM]	/
O=[N+]([O-])c1cc(S(=O)(=O)Nc2ccc(Cl)cc2)ccc1N/N=C/c1ccncc1	11%	-6	5.8µM*	0%	?	-1%
Fc1ccc(C(c2ccc(F)cc2)N2CCN(C/C=C/c3ccccc3)CC2)cc1	-16%	-12	23µM*	?	3.7µM*	?
CCOC(=O)C1=CN(Cc2ccco2)S(=O)(=O)N(C)C1c1ccc(C(F)(F)F)cc1 (centres undefined)	-7%	13	?	0%	?	-1%
CC(C)c1ccc(CC(=O)N2CCC2(C)C(=O)NCC(C)(C)C)cc1 (centres undefined)	/	-74*	23µM*	1%	?	-18%
COc1cc2[nH]c(=O)n(CCCC(=O)N(C)Cc3ccccc3)c(=O)c2cc1OC	/	/	-25%	/	?	/
Cc1c(C)n(Cc2ccccc2)c2ccc(C(=O)NCc3ccccc3F)cc12	/	/	18µM*	/	18µM*	/
CCOC(=O)c1sc(NC(=O)c2nc(SCC)ncc2Cl)c(C(=O)OCC)c1C	/	/	-16%	/	-2%	/
O=C(CNc1cc(S(=O)(=O)N2CCOCC2)ccc1N1CCCC1)Nc1ccc(Cl)cc1	/	-19	18µM*	0%	18µM*	-3%
Cc1ccccc1NC(=O)CCCN1C(=O)C2CC=CCC2C1=O (centres undefined)	-2%	9	14%	0%	6%	16%
COc1ccc([C@@H]2Sc3ccccc3N(CCN(C)C)C(=O)[C@@H]2OC(C)=O)cc1	0%	10	27µM*!	-9%	?	-11%
CC(C)CC(N)c1csc(NC(=O)Nc2ccccc2Cc2ccccc2)n1 (centres undefined)	/	?	12µM*	?	12µM*	?
